Calls of active or inactive are those of the source. The rule behind the calls is not given here.

A short description of the assay: inhibitors of hydroxyurea-induced Chk1 phosphorylation, primary screen, imaging, HeLa, phospho-Chk1 nuclear intensity (AID 1187). Note: test concentration not given here. Particulars: hydroxyurea-induced phospho-Chk1 immunofluorescence imaging, higher = more signal.
For `CN1C(=O)C2C=CC(C(O)C3CCCCC3)N(N(c3ccccc3)c3ccccc3)C2C1=O` (centres undefined), the z-score was -0.024 (inactive). The value for `CC(C)(C)OC(=O)CC[C@]1(C(=O)O)COC(c2ccc(OCCCO)cc2)=N1` was -0.122 (inactive); that for `O=C1O[C@H](c2ccccc2)[C@H](c2ccccc2)N2[C@H]1[C@@H](C(=O)N1CCN(c3ncccn3)CC1)[C@]1(C(=O)Nc3ccc(C#CCCO)cc31)[C@H]2c1ccc(OCCO)cc1` was 0.923 (inactive); that for `CN1C(=O)C2C=CC(C(O)c3cccc4ccccc34)N(NC(=O)OC(C)(C)C)C2C1=O` (centres undefined) was -0.397 (inactive).

Source of the values: PubChem BioAssay.
